These targets were tested with CN(C)C(=O)Nc1ccc(Cl)c(Cl)c1 (assay: relative growth (AUC of 72 h growth curve relative to DMSO control, dAUC) (ratio); higher = more growth (less inhibition), active = hit call of the paper). Conditions: 20 µM;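 active = growth AUC significantly below the DMSO wells by Dunnett test; inactive = the rest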.
Protocol: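 Environmental bacterial isolates (Iceland stream sediment and Silwood Park soil) and whole stream-sediment communities were grown in LB from a 1:100 dilution with each pesticide at 20 µM (1% DMSO). A600 was read hourly for 72 h and the area under a spline-fitted growth curve (AUC) was computed. dAUC is the mean AUC of 3 biological replicates divided by the mean AUC of the DMSO controls. Significance was tested by Dunnett's test against the DMSO control.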

Target | relative growth
Community 8 | 1.11 (inactive)
Microbacterium 1 (Microbacterium arborescens) | 1.03 (inactive)
Hymenobacter 1 (Hymenobacter glaciei) | 1.02 (inactive)
Neobacillus 1 (Neobacillus soli) | 0.899 (inactive)
Pseudomonas 4 (Pseudomonas peli) | 0.939 (inactive)
Argrobacterium 1 (Agrobacterium sp.) | 0.867 (inactive)
Community 7 | 1.23 (inactive)
Pseudomonas 2 (Pseudomonas vancouverensis) | 0.988 (inactive)
Aeromonas 1 (Aeromonas sp. AE235) | 0.942 (inactive)
Prolinoborus 1 (Prolinoborus fasciculus) | 0.957 (inactive)
Community 10 | 1.05 (inactive)
Flavobacterium 2 (Flavobacterium succinicans) | 0.961 (inactive)
Aeromonas 3 (Aeromonas popoffii) | 0.977 (inactive)
Rhizobium 1 (Rhizobium herbae) | 1.19 (inactive)
Pseudomonas 1 (Pseudomonas baetica) | 1.03 (inactive)
Arthrobacter 3 (Arthrobacter sp.) | 0.947 (inactive)

Target | relative growth
Community 6 | 1.03 (inactive)
Oryzobacter 1 (Oryzobacter terrae) | 1.13 (inactive)
Community 9 | 1.04 (inactive)
Pseudomonas 5 (Pseudomonas baetica) | 1.02 (inactive)
Flavobacterium 1 (Flavobacterium glaciei) | 0.999 (inactive)
Sphingomonas 2 (Sphingomonas sp.) | 1.04 (inactive)
Pseudomonas 3 (Pseudomonas mandelii) | 1.02 (inactive)
Arthrobacter 1 (Arthrobacter humicola) | 0.944 (inactive)
Serratia 1 (Serratia sp. 2015-2462-01) | 0.942 (inactive)
Bacillus 1 (Bacillus foraminis) | 0.958 (inactive)
Paenibacillus 1 (Paenibacillus castaneae) | 0.883 (inactive)
Carnobacterium 1 (Carnobacterium gallinarum) | 0.949 (inactive)
Community 4 | 1.09 (inactive)
Arthrobacter 2 (Arthrobacter humicola) | 0.977 (inactive)
Pseudomonas 6 (Pseudomonas sp.) | 1.07 (inactive)
Aeromonas 2 (Aeromonas sobria) | 0.943 (inactive)

— the supplement of paper PMC12067926
